Measured values as given in PubChem BioAssay AID686978 (National Center for Advancing Translational Sciences (NCATS), 2013).
Where “and” joins values, the source holds several entries; their conditions need not be identical. Identical values can stand only once. Hit rate of the full screen: of about 420,000 compounds, about 64,000 (15%) were called active. Roughly 27% stayed inconclusive and do not appear here. Not all results are given here. Values without a mark were called inactive. The call rests on the fitted dose curve; in most records, active means well fitted inhibition curve with a large enough effect; inconclusive means small, poorly fitted or top-dose-only effect; inactive means flat fitted curve, though single readings scatter.

test: qHTS for Inhibitors of human tyrosyl-DNA phosphodiesterase 1 (TDP1): qHTS in cells in absence of CPT; conditions: DT40 Tdp1-/- hTDP1 cells, no CPT, ATP luminescence, 48 h; activity change, negative = growth inhibition: at 46.2 µM (top of the series); further: nearly all actives have a fitted effect of over 55% in size
How it was run: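 Luminescent ATP content (CellTiter-Glo) served as the growth readout. Knockout chicken DT40 cells expressing human TDP1 were exposed to compounds without camptothecin for a minimum 48 hr at 37 °C.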
On the % scale 0 is the no-effect control and ±100 the full control effect; potency means the concentration at half of the fitted maximal effect.

Structure (SMILES) | activity change, negative = growth inhibition | Potency
CCS(=O)(=O)N1CCC(C(=O)N2CCN(c3ccccc3)CC2)CC1 | -3.39% | –
O=C(COc1ccc(Cl)cc1)Nc1ccc2c(c1)OCO2 | -21.7% | –
CCCNC(=O)C[C@@H]1CC[C@@H]2[C@H](COC[C@H](O)CN2C(=O)c2cc(Cl)cc(Cl)c2)O1 | 3.86% | –
COC(=O)COc1ccc2c(=O)c(Oc3ccccc3Br)coc2c1 | -6.82% | –
Cc1ccc(NC(=O)CN2CCC(C(N)=O)CC2)cc1[N+](=O)[O-] | -11.3% | –
CC(=O)Nc1ccccc1OC(=O)N1CCOCC1 | 3.24% | –
Cc1ccc(NC(=O)c2cc(S(=O)(=O)NCCC3=CCCCC3)ccc2F)cc1C | – | 25.9 µM (active)
Cc1nnsc1S(=O)(=O)Cc1ccccc1Cl | 1.81% | –
COC(=O)c1ccccc1NC(=O)CN(Cc1ccc(Cl)cc1)S(C)(=O)=O | -8.64% | –
O=C(COc1ccc(S(=O)(=O)N2CCOCC2)cc1Cl)N1CCOCC1 | -24.9% | –
COC(=O)c1ccc(S(=O)(=O)N2CCC(c3nc4ccccc4o3)CC2)cc1 | -27.1% | –
O=C(Nc1ccccc1)Nc1ccccc1C(=O)NCc1ccco1 | -17.1% | –
COc1ccnc2c1c(=O)n(Cc1cccc(F)c1)c(=O)n2C | -26.1% | –
O=C(CN(C(=O)CNC(=O)c1cccs1)c1cccc(F)c1)NC1CCCCC1 | -5.97% | –
CS(=O)(=O)N1CCC(C(=O)N2CCN(c3ccccc3)CC2)CC1 | -8.27% | –
CC(=O)NC1(c2ccc(F)cc2)CCN(C(=O)c2c(F)cccc2F)CC1 | -1.26% | –
Nc1c(Cl)cc(-c2csc(N3CCCC3c3nc4cc(Cl)c(Cl)cc4n3CCOCCO)n2)cc1Cl (stereo not drawn) | -7.82% | –
C/C(=C/C(=O)N1CCN(C)CC1)C(=O)O | -3.36% | –
O=C1CC[C@@H](C(=O)N2CSC[C@@H]2C(=O)Nc2ccc(C(F)(F)F)cc2)N1 | -23.9% | –
COc1cc(NC(=O)CCS(=O)(=O)c2ccc3c(c2)oc(=O)n3C)cc(OC)c1 | 5.76% | –
COCCCNC(NC(=O)c1ccc(OC)cc1)C(Cl)(Cl)Cl (stereo not drawn) | -25.3% | –
COc1ccc(NC(=O)c2oc3ccc(S(=O)(=O)N4CCOCC4)cc3c2C)cc1 | – | 10.3 µM (active)
CCCCc1nc2c(=O)[nH]c3ccccc3c2o1 | -13.7% | –
CCOC(=O)C(C)n1cnc2c(nnn2-c2cccc(OC)c2)c1=O (stereo not drawn) | 2.83% | –
COc1ccc(CCNC(=O)Cc2ccc(C)cc2)cc1OC | -22% | –
CCCNC(=O)c1onc(CSc2ccc(F)cc2)c1C(=O)NC(C)C | -18.8% | –

Structure (SMILES) | activity change, negative = growth inhibition | Potency
O=C(CSc1nc2ccccc2[nH]1)Nc1nc(-c2ccccc2)c(-c2ccccc2)o1 | -5.95% | –
Cc1ccc(S(=O)(=O)Cc2cc(-c3ccc(Cl)cc3)no2)cc1 | -6.77% | –
O=C(NCc1ccccn1)c1c(O)c2c([nH]c1=O)CCCC2 | -7.3% | –
O=C(c1cc(-c2ccc(F)cc2)on1)N1CCN(c2ccc(F)cc2)CC1 | 1.37% | –
CCOc1ccc(OCC(=O)OC(C)C(=O)NC2CCCCC2C)cc1 (stereo not drawn) | -6.76% | –
O=C(NCc1cccs1)c1ccc(Br)o1 | 11.6% | –
CCC(CC)NC(=O)CSc1nnc(-c2c[nH]c3ccccc23)o1 | -25.7% | –
O=C(CNC1CCCCC1)NCC1(c2ccccc2)CCCC1 | – | 23.1 µM (active)
COc1ccc2nc(-c3ccccn3)ccc2c1 | – | 3.26 µM (active)
CC(CC(=O)O)C(=O)c1ccc(Cl)c([N+](=O)[O-])c1 (stereo not drawn) | -3.74% | –
CCOC(=O)N1CCN(CC(=O)c2ccc3c(c2)CCN3)CC1 | -13.7% | –
CCCn1c(C)cc(/C=C(\C#N)C(=O)OCC(=O)N(C)c2c(N)n(Cc3ccccc3)c(=O)[nH]c2=O)c1C | -27.5% | –
CSc1nc(-c2ccc(F)cc2)nc2c1Cc1c(CO)cnc(C)c1O2 | -1.83% | –
O=C1[C@H]2[C@@H](c3ccc(Cl)cc3)N3C(=O)N(c4cccc(F)c4)C(=O)[C@@]3(Cc3ccccc3)[C@H]2C(=O)N1C1CCCCC1 | -24% | –
Cc1ccc(CNC(=O)COC(=O)C2CCC2)cc1 | 2.95% | –
CCOc1ccc(/C=N/NC(N)=S)cc1 | – | 16.4 µM (active)
COc1ccc(NC(=O)C2(C)Cc3c(-c4cccc(NC(C)=O)c4)ccnc3O2)cc1 (stereo not drawn) | – | 1.16 µM (active)
O=C(CSc1nnc(-c2cnccn2)n1Cc1ccco1)c1ccc(Cl)c(Cl)c1 | -17.7% | –
COc1ccccc1-n1c(-c2cc(-c3ccco3)[nH]n2)n[nH]c1=S | -5.33% | –
Nc1nonc1-n1nnc(C(=O)N/N=C/C2CCCCC2)c1-c1ccccc1 | 6.3% | –
CC(C)C[C@H](NC(=O)[C@@H]1O[C@H]1C(=O)O)C(=O)NCCCCN=C(N)N | 7.11% | –
O=C1CC2(CCCCC2)Oc2ccc(OCC(=O)N3CCOCC3)cc21 | -23.5% | –
O=C(Cc1ccccc1)n1nc(-c2ccccc2)nc1NCc1ccco1 | -20.2% | –
Cc1[nH]nc(SCC(=O)NCC(C)C)c1[N+](=O)[O-] | -4.36% | –
O=C(NCc1cccs1)C(=O)NCC1OCCCN1S(=O)(=O)c1ccc(F)cc1 (stereo not drawn) | -6.86% | –
CS(=O)(=O)N1CCC2(CCN(c3ccncc3)CC2)CC1 | -21.5% | –

Structure (SMILES) | activity change, negative = growth inhibition | Potency
CCCN(C(=O)CSc1nnc(N)s1)c1c(N)n(Cc2ccccc2)c(=O)[nH]c1=O | -9.5% | –
CN(Cc1c(F)cccc1Cl)C(=O)COC(=O)Cn1cnc2ccccc2c1=O | 3.31% | –
CC(C)c1cccc(C(C)C)c1Nc1cn[nH]c1 | – | 20.6 µM (active)
O=C(CCn1c(SCC(=O)c2ccccc2)nc2ccccc2c1=O)NCc1ccc(F)cc1 | -5.7% | –
O=C(Nc1ccc(NC(=O)c2ccc3c(c2)OCO3)cc1)c1cccc(Cl)c1 | 4.72% | –
CCOc1ccc2[nH]c(=O)c(CN(CCCO)S(=O)(=O)c3ccc(F)cc3)cc2c1 | – | 16.4 µM (active)
CC(=O)NC(Cc1ccc(F)c(F)c1)C(=O)NC1CCN(C(=O)c2ccc(C)cc2)CC1 (stereo not drawn) | -5.08% | –
NS(=O)(=O)c1ccc(CCNC(=O)NC2CCCCC2)cc1 | 1.16% | –
COc1ccc([C@H]2CC(=O)C=C(c3ccc(OC(F)(F)F)cc3)C2)cc1OC | – | 16.4 µM (active)
COc1cccc(NC(=O)N2CCCC2C(=O)NC2CCCCC2)c1 (stereo not drawn) | -3.39% | –
COc1ccc(OC(C)C(=O)Nc2cccnc2)cc1 (stereo not drawn) | 4.05% | –
CCCCC(O)(CCCC)C(=O)NN(C(=O)CCl)c1ccccc1 | – | 20.6 µM (active)
COc1ccc(C(=O)NCC(c2ccco2)N2CCc3ccccc32)cc1OC (stereo not drawn) | – | 16.4 µM (active)
CC(C)NC(=O)Nc1cccc2c1O[C@H](CN(C)S(=O)(=O)c1cccs1)[C@@H](C)CN([C@H](C)CO)C2=O | -28.3% | –
COc1ccccc1CNC(=O)Cn1nc(C)c2nn(-c3ccc(Cl)cc3)c(C)c2c1=O | – | 23.1 µM (active)
COc1ccc(C(=O)NCC2CCCCC2)cc1S(=O)(=O)N1CCCC1 | -8.77% | –
COc1ccc(-c2cc(NC(C)=O)c3ncc(-c4cc(OC)c(OC)c(OC)c4)n3c2)cn1 | – | 2.91 µM (active)
CC1CN(C(=O)COC(=O)c2cccc(NS(=O)(=O)c3ccccc3)c2)CC(C)O1 (stereo not drawn) | -19.5% | –
COC(=O)c1ccc(Sc2ccc(F)cc2)c(N)c1 | -25% | –
Cc1ccccc1Nc1nc(N)nc(CSc2nnc3ccccn23)n1 | 2.48% | –
CCCSc1nc2[nH]ncc2c(=O)[nH]1 | 3.13% | –
Cc1ccc(SCc2c(C(=O)N/N=C/c3cccnc3)nnn2-c2nonc2N)cc1 | -26.9% | –
CCN(CC)CCN(C(=O)c1cccc([N+](=O)[O-])c1)c1nc2ccc(OC)cc2s1 | -6% | –
CC12CCCCC1=CC(=O)CC2 (stereo not drawn) | -2.63% | –
Cc1ccc(S(=O)(=O)CCC(=O)Nc2nnc(CC(C)C)s2)cc1 | – | 16.4 µM (active)
CC(NC(=O)COc1ccccc1)C(=O)NC1=NCCS1 (stereo not drawn) | -4.39% | –

Structure (SMILES) | activity change, negative = growth inhibition | Potency
COCc1cc(C)n(CC(=O)NCC2CCCO2)c(=O)c1C#N (stereo not drawn) | 8.62% | –
CCOc1ccc(N(C(=O)c2snc(C(N)=O)c2N)C(C(=O)NCC2CCCO2)c2c[nH]c3ccccc23)cc1 (stereo not drawn) | – | 3.66 µM (active)
CC(=O)c1ccc(NC(=O)c2ccc(-n3cncn3)c([N+](=O)[O-])c2)cc1 | -26.5% | –
COc1ccccc1-c1nc(N2CCN(C)CC2)c2ccccc2n1 | 7.74% | –
O=C(CCC(=O)c1cccs1)Nc1nc2ccccc2s1 | -1.45% | –
COC(=O)c1ccc(CSc2nnc(NC(C)C)s2)cc1 | -17.7% | –
CCN(Cc1ccccc1)Cc1c(O)ccc2c(=O)c(-c3ccc(Cl)cc3Cl)coc12 | 6.31% | –
Cc1cccc(C=CC(=O)c2ccc(Cl)cc2)c1 | – | 13 µM (active)
CCOc1ccc(S(=O)(=O)N2CCCCC2)cc1NC(=O)CN1CCCC1c1cccs1 (stereo not drawn) | – | 2.06 µM (active)
CC(C)(C)S(=O)(=O)N1Cc2cc(CO)cc(CCO)c2[C@H]1CCO | -7.27% | –
CCCC(=O)N=c1sc2cccc(F)c2n1C | -6.66% | –
Cn1c(=O)n(C)c2cc(S(=O)(=O)Nc3ccc(F)cc3)ccc21 | – | 20.6 µM (active)
CCc1ccccc1NC(=O)c1ccc2c(c1)CCN2S(C)(=O)=O | -7.89% | –
COC1=CCC2([N+](=O)[O-])CN(CC(=O)O)CC1([N+](=O)[O-])C2 (stereo not drawn) | -1.54% | –
CCN(CC)CCCNC(=O)c1cn(C)c2ccc(S(=O)(=O)N(C)C3CCCCC3)cc2c1=O | 3.24% | –
COc1ccc(NS(=O)(=O)c2ccc(NC(=O)C(C)(C(F)(F)F)C(F)(F)F)cc2)nn1 | 6.95% | –
O=C(Nc1ccccc1)C1CCN(C(=O)c2ccc(Br)cc2)CC1 | -16.2% | –
Cc1cccc(C)c1Nc1c(-c2ccccc2O)nc2ncccn12 | – | 18.4 µM (active) and 23.1 µM (active)
O=C(NCCc1cccc(F)c1)C1CC(O)CN1C(=O)Nc1ccccc1 (stereo not drawn) | -11.9% | –
CCCCC(=O)Nc1ccc(C(=O)NCCCn2ccnc2)cc1 | 13.2% | –
CCOc1ccc(C2C(C(=O)Nc3ccc(Cl)cc3)=C(C)Nc3nc(C(F)(F)F)nn32)cc1 (stereo not drawn) | – | 14.6 µM (active)
CCOC(=O)Cc1ncccc1C(=O)Nc1ccc(OC)cc1 | -8.44% | –
C[C@H](NC(=O)c1nc[nH]c1C(=O)NCC(=O)OC(C)(C)C)C(=O)OCc1ccccc1 | -28.9% | –
CCCCN1C(=O)C(=O)N(CC(=O)Nc2cccc(C(C)=O)c2)C1=O | 12.5% | –
O=C(CSc1nc2ccccc2c(=O)n1-c1ccccc1F)N1CCOCC1 | -4.22% | –
